Rows were chosen to be rich in hits. Some 7.4% of all compounds tested hit in one or more screens of this group.
NPC1 prom act: activates the NPC1 promoter | Potency, µM (highest dose often 9.22 µM), without a hit: at the highest dose activation, most hits filed as activators | actives 2.4% (n = 320,000) | Huh7 NPC1 promoter luciferase reporter, 24 h; further: % of control where 0% means no effect; nearly all actives have a fitted effect of over 60% in size
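Readout is luciferase luminescence, reflecting NPC1 promoter activation in stably transfected Huh7 cells after 24 h compound exposure at 37 °C in reduced-serum medium with 10% FBS.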
Rab9 promoter act: Rab9 promoter activation; Huh7 Rab9 promoter-luciferase reporter, luminescence, 24 h; Potency, µM (titrated, usually from 9.22 µM), without a hit: top-dose activation, negative = inhibition, usual class: activators; actives 2.8% (n = 320,000); AID 485297; further: % of control where 0% means no effect; nearly all actives have a fitted effect of over 60% in size
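Using Huh7 cells stably transfected with Rab9 promoter–luciferase, compounds were incubated 24 h at 37 °C, 5% CO2; luciferase luminescence was read 10 min after reagent addition.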
FLuc modulator: inhibits or activates purified firefly luciferase, miR-21 counter-screen. actives 6.9% (n = 360,000). Potency, µM (highest dose often 57.5 µM), for inactives: at the highest dose activity change, negative = inhibition, hits mostly inhibitors. P08659. purified FLuc, Km substrates, luminescence inhibition. AID 588342;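 further: plate controls were vehicle for no effect and reference inhibitor for full effect; nearly all actives have a fitted effect of over 55% in size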
Target sequence (P08659 whole entry, looked up): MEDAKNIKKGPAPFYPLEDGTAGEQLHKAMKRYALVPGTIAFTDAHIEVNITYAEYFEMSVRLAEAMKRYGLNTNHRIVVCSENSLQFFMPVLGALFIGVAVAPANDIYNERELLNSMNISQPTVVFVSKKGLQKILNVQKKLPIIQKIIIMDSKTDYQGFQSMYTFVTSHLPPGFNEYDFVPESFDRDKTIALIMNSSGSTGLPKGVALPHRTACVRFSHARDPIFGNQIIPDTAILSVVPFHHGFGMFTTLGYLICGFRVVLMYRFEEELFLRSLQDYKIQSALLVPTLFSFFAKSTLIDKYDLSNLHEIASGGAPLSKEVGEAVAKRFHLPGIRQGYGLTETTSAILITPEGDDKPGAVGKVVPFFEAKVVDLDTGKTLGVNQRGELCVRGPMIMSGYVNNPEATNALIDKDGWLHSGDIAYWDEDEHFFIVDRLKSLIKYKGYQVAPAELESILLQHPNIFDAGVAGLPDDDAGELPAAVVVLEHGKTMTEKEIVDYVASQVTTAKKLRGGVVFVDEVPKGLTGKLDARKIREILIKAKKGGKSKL
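Purified P. pyralis luciferase (10nM final) with 10uM D-luciferin and 10uM ATP (Km levels) in 50mM Tris acetate pH 7.5, 10mM Mg acetate, 0.01% Tween-20, 0.05% BSA; qHTS 6-point titration, ~60 µM downward; luminescence read.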
ELG1 genotoxic: genotoxicity induction in ELG1-luciferase HEK293T cells | actives 1.3% (n = 330,000) | AID 504466 | HEK293T ELG1-luciferase reporter, luminescence, 16 h | Potency, µM (titrated, usually from 46 µM), inactives show at the highest dose activity change, positive = activation, most hits filed as activators; further: % of control where 0% means no effect; nearly all actives have a fitted effect of over 60% in size
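Reporter readout depends on ELG1 protein level, which increases with genetic stress. After 16 hr compound exposure at 37 °C, luciferase activity was quantified using ONE-Glo.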
SMN2 splice enh: enhancers of SMN2 splice variant expression. HEK293 SMN2-luciferase splicing reporter, luminescence, 30-36 h. Potency, µM (doses to about 46.1 µM), without a hit: top-dose activity change, positive = activation, hits mostly activators. actives 2.8% (n = 210,000). AID 1458; further: % of control where 0% means no effect; nearly all actives have a fitted effect of over 55% in size
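qHTS luciferase splicing reporter: luminescence rises when SMN2 exon 7 is included in transfected HEK293 cells. Compound exposure lasted 30-36 h at 37C, with 4.5 mM final sodium butyrate as control, followed by a ONE-Glo read.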
The depositor's hits bear a star; ? = inconclusive; · = no result given; [ ] = another dose, or the depositor's remark. The call rests on the fitted dose curve; in most records, active means well fitted curve in the direction sought with a large enough effect; inconclusive means small, poorly fitted or top-dose-only effect, or another doubt; inactive means no such curve, though single readings can be large; an effect the other way counts as inactive or inconclusive. Potency means the concentration at half of the fitted maximal effect.

SMILES	NPC1 prom act	Rab9 promoter act	FLuc modulator	ELG1 genotoxic	SMN2 splice enh
c1ccc2c(-c3cn4ccccc4n3)c[nH]c2c1	?	3.5µM*	12µM*	14%	14µM*
O=c1c2ccccc2c(/C=N/c2n[nH]c(CCCO)n2)c(O)n1-c1ccccc1Cl	-2%	-2%	17µM*	1%	5%
Cc1cccnc1NC(=O)c1ccc(S(=O)(=O)N2CCCCCC2)cc1	2%	5%	0%	-1%	·
CC(=O)Nc1ccc(C(=O)COC(=O)c2cc(C)oc2C)c(F)c1	·	·	·	1%	·
COc1cc(/C=C2/C(=O)NN(c3ccc(Cl)c(Cl)c3)C2=O)cc([N+](=O)[O-])c1O	-3%	-2%	?	0%	·
COC(=O)c1cc(C(=O)N2CCN(c3ccccc3OC)CC2)cc([N+](=O)[O-])c1	-5%	-12%	21µM*	0%	·
CCC(=O)Oc1ccc(C(=O)Nc2ccc3c(c2)OCO3)cc1	2.2µM*	4.5µM*	5.4µM*	?	16µM*
Brc1ccc(-c2csc(-c3ccncc3)n2)cc1	25%	?	4.8µM*	?	?
O=C(CN1C(=O)NC2(CCc3ccccc32)C1=O)c1ccc(Br)cc1 (configuration not stated)	-2%	2%	0%	0%	·
Cc1cc(C)c2sc(NC(=O)c3ccc(N4C(=O)CCC4=O)cc3)nc2c1	-5%	3%	2.4µM*	12%	·
COc1ccc(/C=C/C(=O)Oc2cccc(/C=N/NC(=O)c3cccc(F)c3)c2)cc1	3.5µM*	2.8µM*	2.4µM*	?	11µM*
CCCCCc1nnc(NC(=O)C2COc3ccccc3O2)s1 (configuration not stated)	21%	29%	?	?	-2%
Cc1noc(C)c1COc1ccc(C(=O)Nc2ccccc2)cc1	7%	-1%	2%	0%	-23%
CC(=O)/C(N=Nc1ccc2c(c1)OCO2)=C(\C)O	2.8µM*	3.5µM*	21µM*	?	14µM*
CCCn1c(C)nc2c(NCCCCN3CCCC3)nc(C)nc21	·	·	·	·	6%
Cc1ccc2nc(-c3ccc(NC(=O)COc4ccccc4C(C)(C)C)cc3)sc2c1	·	·	9.5µM*	·	?
COc1ccc2nc(NC(=O)c3cc(C)oc3C)sc2c1	?	2.8µM*	1.3µM*	?	16µM*
Cc1cc(C)n(-c2ccc(C(=O)NCc3cccs3)cc2)n1	5%	6%	-2%	-3%	13%
Cc1nn(Cc2ccccc2)c(C)c1/C=N/NC(=O)c1ccccc1O	-8%	-8%	7.6µM*	2%	·
Cc1nn(-c2ccccc2)c(C)c1C(=O)Oc1ccccc1	28%	?	17µM*	15%	·
Cc1cccnc1NC(=O)Nc1ccccc1	?	4µM*	11µM*	?	·
Cc1cc(C)cc(NC(=O)C2CCCN2S(=O)(=O)c2cccc3nsnc23)c1 (configuration not stated)	·	·	0%	·	-18%
CSc1nc(O)c(N=Nc2ccc(F)cc2F)c(=O)[nH]1	?	26%[1.84 µM]	0.85µM*	?	·
Cc1cc(C(=O)COC(=O)c2ccccc2O)c(C)n1CC1CCCO1 (configuration not stated)	-27%	-29%	0.085µM*	-9%	·
Cc1noc(C)c1C(=O)OC(C)C(=O)NC(C)c1ccc(Cl)cc1Cl (configuration not stated)	·	·	·	-7%	·
SMILES	NPC1 prom act	Rab9 promoter act	FLuc modulator	ELG1 genotoxic	SMN2 splice enh
COc1cc(/C=C/C(=O)OCC(=O)N2CCCC2)cc(OC)c1OC	-1%	-4%	1%	?	·
O=C/C(=C\Nc1ccccn1)c1nc2ccccc2o1	13%	5%	13µM*	1%	25%
Cc1ccc(OCc2nc(-c3ccccc3)no2)cc1	?	4µM*	7.6µM*	?	·
CCOc1ccc(S(=O)(=O)N2CCC(C(=O)OC(C)C(=O)N3CCOCC3)CC2)cc1 (configuration not stated)	-4%	1%	-1%	5%	·
CCC(=O)Nc1cnc(NC(=O)c2cccc(F)c2)cc1C	1.6µM*	0.71µM*	9.5µM*	?	11µM*
COc1ccc(NC(=O)Nc2cccc([N+](=O)[O-])c2)cc1Cl	1%	16%	21µM*	-2%	-7%
O=C(NCC(c1cccnc1)N1CCc2ccccc2C1)c1ccc(F)c(F)c1 (configuration not stated)	·	·	-1%	·	·
Cc1ccc(C(=O)OCC(=O)NCCC2=CCCCC2)s1	1%	-5%	-10%	-1%	13%
O=C(c1ccc(Br)o1)N1CCc2ccccc21	2.2µM*	2.5µM*	4.8µM*	?	·
CCc1cc2c(=O)[nH]c(CC(N)=O)nc2s1	-2%	-6%	2%	-2%	-7%
Oc1cc2c(cc1O)C1c3ccc(O)c(O)c3OCC1(O)C2 (configuration not stated)	1%	9%	8.5µM*	1%	-106%
CCn1c2ccccc2c2cc(NC(=O)N3CCOCC3)ccc21	?	3.5µM*	3%[2.3 µM]	?	?
COc1ccc(S(=O)(=O)N/N=C(/C)c2cccc(NC(=O)c3ccccc3Cl)c2)cc1	-3%	0%	27µM*	-3%	-3%
O=C(c1cccs1)N(CCN1CCCCC1)CC1CCCN(C2CCCC2)C1 (configuration not stated)	23%	?	17µM*	18%	·
CCc1ccc(S(=O)(=O)Nc2cc(-c3cn4ccccc4n3)ccc2C)cc1	·	·	?	·	9%
Cn1cc(S(=O)(=O)NCc2ccc(Cl)cc2)c(=O)n(C)c1=O	-2%	-3%	0%	3%	·
O=C(O)C(Cc1ccccc1)N1C(=O)c2cccc3cccc(c23)C1=O (configuration not stated)	-2%	1%	-11%	-5%	·
COc1cccc(/C=C2\Oc3cc(OCC(=O)N4CCCC4)ccc3C2=O)c1OC	-3%	-1%	9.5µM*	2%	·
CCOC(=O)Nc1cccc(Nc2ccccc2)c1	2%	-2%	?	?	0%
O=C(COC(=O)COc1ccc(Cl)cc1)Nc1ccc2c(c1)OCCO2	0%	-2%	-1%	-4%	·
Cc1ccc(N(CC(O)Cn2nc(C)cc2C)S(=O)(=O)c2ccc3ccccc3c2)cc1 (configuration not stated)	-7%	-2%	-2%	-3%	-1%[1.84 µM]
COc1cc(/C=c2\s/c(=C\C(=O)C(C)(C)C)[nH]c2=O)cc(OC)c1OC	-6%	-14%	-10%	-3%	-8%
N#CCCCC#Cc1ccc2c(c1)COc1c3ccccc3nn1-2	0.71µM*	0.1µM*	0.19µM*	?	·
N#Cc1ccc(C(=O)NC2CCCCCCC2)cc1	1.8µM*	1.4µM*	21µM*	?	·

Screening results deposited in PubChem BioAssay by National Center for Advancing Translational Sciences (NCATS).
